Among the data in PubChem BioAssay (NCATS) are Potency values, retold here.

The structures appear in SMILES notation. Activity calls are given as the source filed them. How the calls were made is not given here. Where only a bound is given, the exact number is not on record here.
Potency means the concentration at half of the fitted maximal effect.

The experiment concerns HIV-1 nucleocapsid protein NCp7 (binding to TG oligonucleotide). Kind of experiment: HIV Nucleocapsid (AID 346).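 Further: potency is for inhibitors that block NC binding and lower polarization.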 Particulars: HIV-1 NC / fluorescein-TGTGTGTG probe, fluorescence polarization. Summed up:
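Fluorescence polarization binding of 100 nM HIV-1 NC to 10 nM fluorescein-labelled TG4xF oligonucleotide. Buffer was Hepes pH 7.5 with 250mM NaCl, 1uM ZnCl2, TCEP and 2-mercaptoethanol. Compounds were incubated 1 hr at room temperature before the read.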
In general terms: Fluorescence polarisation rises when a labelled molecule tumbles more slowly, as on binding a larger partner.
Take `CN(C)c1ccc(-c2cc(-n3ccnc3)ncn2)cc1`: the Potency is > 20 µM (inactive).
In the case of `Cn1c(=O)c(-c2cccs2)nc2cnc(OCc3ccccc3)nc21` it was > 20 µM (inactive); in that of `CS(=O)(=O)N1CCC2(CC1)CN(Cc1ccccc1)C2`, > 20 µM (inactive); in that of `COc1ccc(C(=O)N2CCC3(CCN(C(=O)Nc4cccc(F)c4)CC3)CC2)cc1`, > 20 µM (inactive).
In the case of `c1cncc(-c2nc(-n3ccnc3)c3ccccc3n2)c1` it was > 20 µM (inactive); in that of `COc1ccccc1CNc1ncncc1-c1cccc(C#N)c1`, > 20 µM (inactive); in that of `COCCNc1nc(-c2ccccc2C(F)(F)F)nc2ccccc12`, > 20 µM (inactive).
Then `COc1cccc(Cn2c(=O)c(-c3ccc(Cl)cc3)nc3cnc(OC)nc32)c1`, with > 20 µM (inactive).
